Calls of active or inactive are those of the source. Unless noted, no rule for the calls is given here.

Here are results for 13 compounds from PubChem BioAssay.

Assay [1] is described as follows: HepG2 liver cancer cell viability effects, profiling panel, resazurin fluorescence, 24 h, PK04 Diversity Set (AID 1172). Also: test concentration not given here. Particulars: higher = more signal. For orientation: Alamar Blue is a resazurin reagent that responds to reducing activity.
Assay [2] in a line: basal S. cerevisiae growth modulation, no modifier, primary screen, OD600, strain BY4716, 24 h, basal condition (AID 1173). Particulars: OD600, 24 h, higher = more signal, called active from +8 up or from −8 down.
The nature of assay [3]: MM1S myeloma cell viability, profiling panel, resazurin fluorescence, basal, 24 h, PK04 Diversity Set (AID 1174).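 Also: MM1S multiple myeloma cell line; test concentration not given here.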 Particulars: higher = more signal, called active from +8 up or from −8 down.
In assay [4] the target is Dihydroorotate dehydrogenase (quinone), mitochondrial (Plasmodium falciparum (isolate 3D7)) (UniProt Q08210). In words: PfDHODH enzyme inhibitors, primary screen, biochemical, C-terminal His tag, absorbance 600 nm (AID 1175).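 Also: recombinant parasite enzyme with a five histidine tag at its C terminus; test concentration not given here.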 Particulars: DCIP absorbance 600 nm, higher = more signal, called active from +8 up or from −8 down.
Assay [5] can be described thus: P. aeruginosa biofilm formation inhibitors, primary screen, strain PAO1, LB-PBS medium, absorbance 600 nm (AID 1176). Also: test concentration not given here. To be noted: P. aeruginosa PAO1 growth/biofilm, A600, 12 h; higher = more signal.
Assay [6] in a line: S. cerevisiae RM11-1a growth modifiers, primary screen, strain RM11-1a, OD600, basal, 24 h (AID 1177).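 Also: cultures grown under basal conditions with no added stressor; test concentration not given here.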 Particulars: OD600, 24 h, higher = more signal, called active from +8 up or from −8 down.
Assay [7] is described as follows: E. coli acrAB mutant growth effects, primary screen, E. coli filamentation inducers, strain DRC39, OD650, 24 h (AID 1178).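 Also: growth measured as culture turbidity by optical density at 650 nm; test concentration not given here.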 Particulars: higher = more signal, called active from +8 up or from −8 down.
A short description of assay [8]: E. coli acrAB mutant growth effects, primary screen, E. coli filamentation inducers, strain DRC39, OD650, 48 h (AID 1179).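 Also: screen aims at cell division blockers that make cells filament.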 Particulars: E. coli DRC39 delta-acrAB growth, higher = more signal, called active from +8 up or from −8 down.
Assay [9] can be described thus: RPMI8226 myeloma cell viability, profiling panel, resazurin fluorescence, basal, 24 h, PK04 Diversity Set (AID 1180).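 Also: RPMI8826 multiple myeloma cell line at 5000 cells per well; test concentration not given here.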 To be noted: higher = more signal.
The target in assay [10] is E3 ubiquitin-protein ligase XIAP (Homo sapiens) (UniProt P98170). In words: XIAP binders, primary screen, biophysical, small-molecule microarray, fluorescence 635 nm (AID 1181).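 Also: score merges 667 nm emission and signal to noise over triplicate slides.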 To be noted: small-molecule microarray binding, higher = more signal.
Sequence of E3 ubiquitin-protein ligase XIAP (Homo sapiens) (P98170 whole entry, looked up): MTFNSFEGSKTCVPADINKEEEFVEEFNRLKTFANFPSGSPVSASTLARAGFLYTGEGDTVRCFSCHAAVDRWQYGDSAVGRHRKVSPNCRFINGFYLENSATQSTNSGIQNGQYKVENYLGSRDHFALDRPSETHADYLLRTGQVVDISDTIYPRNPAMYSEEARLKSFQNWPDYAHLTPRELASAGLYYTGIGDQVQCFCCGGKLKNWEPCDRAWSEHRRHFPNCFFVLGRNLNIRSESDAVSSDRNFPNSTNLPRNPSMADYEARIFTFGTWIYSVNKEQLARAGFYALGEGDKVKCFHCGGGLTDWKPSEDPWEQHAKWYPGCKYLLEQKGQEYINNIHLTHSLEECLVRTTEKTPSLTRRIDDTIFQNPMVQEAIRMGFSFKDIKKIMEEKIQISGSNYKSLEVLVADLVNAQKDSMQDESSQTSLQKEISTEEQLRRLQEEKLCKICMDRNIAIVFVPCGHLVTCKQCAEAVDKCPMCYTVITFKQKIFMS

Sequence of Dihydroorotate dehydrogenase (quinone), mitochondrial (Plasmodium falciparum (isolate 3D7)) (Q08210 whole entry, looked up): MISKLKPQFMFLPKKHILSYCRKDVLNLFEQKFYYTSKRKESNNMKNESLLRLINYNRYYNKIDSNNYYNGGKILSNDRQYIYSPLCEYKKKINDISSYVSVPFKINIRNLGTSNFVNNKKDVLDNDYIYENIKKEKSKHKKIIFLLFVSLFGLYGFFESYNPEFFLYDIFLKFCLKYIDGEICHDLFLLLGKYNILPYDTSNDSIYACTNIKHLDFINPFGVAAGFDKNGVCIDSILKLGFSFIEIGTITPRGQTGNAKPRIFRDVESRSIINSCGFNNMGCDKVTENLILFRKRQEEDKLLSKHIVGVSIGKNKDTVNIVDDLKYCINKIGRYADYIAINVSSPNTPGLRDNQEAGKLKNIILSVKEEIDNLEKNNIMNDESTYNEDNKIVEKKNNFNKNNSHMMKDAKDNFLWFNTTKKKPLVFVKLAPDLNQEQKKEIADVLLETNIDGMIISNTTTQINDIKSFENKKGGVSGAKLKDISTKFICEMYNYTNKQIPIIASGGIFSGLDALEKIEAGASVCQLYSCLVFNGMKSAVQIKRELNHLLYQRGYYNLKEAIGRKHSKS

Regarding `NC(=O)NCC#Cc1ccc2c(c1)[C@]1(C(=O)N2)[C@H](c2ccc(O)cc2)N2[C@H](c3ccccc3)[C@H](c3ccccc3)OC(=O)[C@H]2[C@@H]1C(=O)N1CCCCCCC1`, the z-score in assay [1] is 0.855; in [2], 1.16 (inactive); in assay [3] it was 0.949 (inactive); in [5], 1.1 (inactive); in assay [6], 1.96 (inactive); in assay [7], 1.04 (inactive). Further, the z-score was -0.817 (inactive) in assay [8] and 1.36 in [9]. In addition, the composite z-score was -0.127 (inactive) in [4] and -0.0925 in assay [10].

`CO[C@H]([C@@H](C)[C@H](OC)c1ccccc1)[C@H](C)[C@@H](OC)[C@H](C)C(C)=O`: the z-score in assay [1] is 0.0132; in assay [2] it was -1.22 (inactive); in assay [3], 0.367 (inactive); in [5] it was -0.373 (inactive); in [6] it was 0.135 (inactive); in [7], -0.0566 (inactive). Besides, the z-score is -0.59 (inactive) in [8] and -0.0764 in [9]. Moreover, the results for the composite z-score in assay [4] and in assay [10] were 0.758 (inactive) and -0.21, respectively.

Consider `O=C1C[C@@H](O)[C@@H](O)[C@@H]2[C@@H]3C(=O)N(c4ccc(F)cc4F)C(=O)[C@@H]3CC[C@@H]12`, for which the z-score is 0.685 in [1]; 0.461 (inactive) in assay [2]; 0.491 (inactive) in assay [3]; -0.626 (inactive) in assay [5]; -0.584 (inactive) in assay [6]; -0.385 (inactive) in [7]. For the same compound, the z-score is -0.302 (inactive) in assay [8] and 0.481 in [9]. The composite z-score in [4] was 0.374 (inactive); in assay [10], -0.0735.

Take `[N-]=[N+]=NCc1ccccc1C[C@]1(C(=O)NCc2ccccc2)N=C(c2ccc(OCCCO)cc2)O[C@H]1c1ccccc1N=[N+]=[N-]`: the z-score is -0.269 in assay [1]; 0.316 (inactive) in assay [2]; -1.53 (inactive) in [3]; 1.68 (inactive) in assay [5]; -0.204 (inactive) in assay [6]; 0.82 (inactive) in [7]. The z-score in assay [8] is -0.0271 (inactive); in assay [9], -2.15. Also, the composite z-score in assay [4] is 0.294 (inactive); in [10], -0.22.

For `CC(=O)OC[C@H]1O[C@H](C#CCCCc2ccccc2)C=C[C@@H]1OC(C)=O`, the z-score was -0.22 in assay [1]; -2.31 (inactive) in assay [2]; -4.16 (inactive) in [3]; -0.0569 (inactive) in [5]; 0.291 (inactive) in [6]; 0.387 (inactive) in assay [7]. Also, the figures for the z-score in [8] and in [9] were -0.0416 (inactive) and -2.47, respectively. In addition, the results for the composite z-score in assay [4] and in [10] were -0.791 (inactive) and 0.072, respectively.

With `CO[C@@H]1COC(=O)CC=C[C@@H](C)[C@H](OC)COC(=O)[C@H](COCc2ccccc2)NC(=O)CC=C[C@H]1C`, the z-score in assay [1] was 0.628; in assay [2], -1.13 (inactive); in assay [3], -0.0928 (inactive); in [5], -0.225 (inactive); in assay [6] it was -0.47 (inactive); in [7], 0.406 (inactive). The values for the z-score in [8] and in [9] were -0.723 (inactive) and 1.35, respectively. The composite z-score in [4] is -0.0234 (inactive); in [10], 0.17.

Take `Cc1cc2c(c(=O)o1)[C@H](O)[C@H]1O[C@H]1C2=O`: the z-score in assay [1] is 0.145; in assay [2], -2 (inactive); in assay [3] it was -1.19 (inactive); in assay [5], -0.282 (inactive); in assay [6], -0.627 (inactive); in [7], -0.973 (inactive). For the same compound, the results for the z-score in [8] and in assay [9] were -0.662 (inactive) and -0.764, respectively. The composite z-score in assay [4] is 0.44 (inactive); in assay [10] it was -0.176.

For `CC(C)C[C@@H]1NC(=O)[C@H]2C[C@@H](C(=O)O)[C@@H](c3ccc(O)cc3)N2C1=O`, the z-score in [1] is 0.374; in assay [2], 0.0437 (inactive); in assay [3], 0.816 (inactive); in assay [5], -0.86 (inactive); in [6] it was 1.58 (inactive); in assay [7], -0.139 (inactive). The z-score in assay [8] was -0.456 (inactive); in assay [9], 0.453. Besides, the composite z-score is 0.425 (inactive) in [4] and -0.125 in assay [10].

Regarding `COc1ccc([Si](C)(C)[C@H]2[C@H](CCO)O[C@@]3(C(=O)N(Cc4cccc(NC(=O)[C@H](C)O)c4)c4ccccc43)[C@@H]2C)cc1`, the z-score is -5.76 in assay [1]; -0.321 (inactive) in [2]; -9.08 (active) in assay [3]; 1.19 (inactive) in assay [5]; 4.03 (inactive) in assay [6]; 1.7 (inactive) in [7]. Besides, the z-score was 1.14 (inactive) in assay [8] and -6.16 in [9]. The figures for the composite z-score in assay [4] and in assay [10] were 1.35 (inactive) and 0.131, respectively.

In the case of `CC1CC/C=C\[C@H]2OC34C=CCN(C(C)C)C(=O)[C@H]3N(CCCO)C(=O)[C@@H]4C2C(=O)O1` (stereo not given in full), the z-score in assay [1] is 0.49; in assay [2] it was -0.404 (inactive); in assay [3], 0.48 (inactive); in assay [5] it was -0.91 (inactive); in assay [6] it was -0.467 (inactive); in [7] it was 1.05 (inactive). Moreover, the z-score in [8] was 0.634 (inactive); in [9] it was 0.817. The composite z-score in assay [4] was 0.395 (inactive); in assay [10] it was 0.0131.

Take `CN(C)C(=O)[C@@]1(Cc2ccccc2)N=C(c2ccc(OCCCO)cc2)O[C@H]1c1ccccc1CN=[N+]=[N-]`: the z-score in assay [1] is -0.412; in assay [2], -0.618 (inactive); in [3], -1.23 (inactive); in assay [5] it was 0.535 (inactive); in [6], -0.112 (inactive); in assay [7], -0.0193 (inactive). Further, the z-score in [8] is -0.139 (inactive); in [9], -1.23. In addition, the composite z-score in assay [4] is 0.519 (inactive); in assay [10], 0.215.

In the case of `COCCOC(=O)N1C(=O)[C@@]2(c3cc(C#CC4(O)CCCCCC4)ccc31)[C@H](C(=O)N1CCN(c3ncccn3)CC1)[C@H]1C(=O)O[C@H](c3ccccc3)[C@H](c3ccccc3)N1[C@@H]2c1ccc(OCCO)cc1`, the z-score was -0.324 in assay [1]; 1.44 (inactive) in assay [2]; 0.712 (inactive) in [3]; 2.53 (inactive) in assay [5]; 2.98 (inactive) in assay [6]; -0.446 (inactive) in [7]. For the same compound, the z-score in assay [8] was 0.293 (inactive); in assay [9] it was 0.928. Also, the composite z-score in assay [4] is -0.0915 (inactive); in assay [10], -0.0749.

With `COCCCNC(=O)[C@]1(Cc2ccccc2)N=C(c2ccc(OCCCO)cc2)O[C@@H]1c1ccccc1`, the z-score was 0.754 in assay [1]; -0.706 (inactive) in assay [2]; 0.325 (inactive) in assay [3]; 0.494 (inactive) in assay [5]; -0.499 (inactive) in assay [6]; 0.156 (inactive) in assay [7]. Moreover, the results for the z-score in assay [8] and in [9] were -1.11 (inactive) and 0.778, respectively. Further, the results for the composite z-score in assay [4] and in [10] were -0.0882 (inactive) and -0.0118, respectively.
